An excerpt weighted towards active compounds, which were near 2.4% of everything screened.
POLK inh: inhibitors of human DNA polymerase kappa. purified Pol kappa, fluorescent DNA synthesis assay, 10 min. Potency, µM (doses to about 107 µM), most hits filed as inhibitors. hit rate 0.53% among 400,000. AID 588579
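Fluorescent qHTS in 1536-well format: enzyme (10 nM) and compound sat 15 min at room temperature before 50 nM substrate (final) was added. Signal taken at 0 and 10 min; no-enzyme buffer wells were negative controls.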
TDP1 inh: blocks human tyrosyl-DNA phosphodiesterase 1. hit rate 0.28% among 350,000. Q9NUW8. Potency, µM (titrated, usually from 130 µM), hits mostly inhibitors. recombinant TDP1, AlphaScreen DNA substrate cleavage; note: nearly all actives have a fitted effect of over 40% in size
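Tdp1 1 nM final; 15 min RT w/ cpd; substrate 15 nM, 5 min; beads 10 ug/ml, 10 min; AlphaScreen read. Neg ctrl: no enzyme.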
POLB inh: inhibitors of human DNA polymerase beta. Pol beta primer extension/strand displacement, fluorescence kinetic. AID 485314. P06746. hit rate 1.3% among 340,000. Potency, µM (titrated, usually from 114 µM), actives largely listed as inhibitors
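Reaction started by 50 nM substrate onto compound-treated Pol beta (10 nM, 15 min preincubation, room temperature); plates read at 0 min and 10 min. Normalized concentration-effect data fitted by four-parameter Hill equation.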
Pol eta inh: inhibitors of human DNA polymerase eta; Q9Y253; recombinant Pol eta, fluorescent DNA replication assay; Potency, µM (series often up to 114 µM), actives largely listed as inhibitors; hit rate 1.2% among 390,000; AID 588591
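Pol eta (10 nM) was preincubated with compounds for 15 min at room temperature, after which fluorescent replication substrate (50 nM final) was added to start the reaction. Fluorescence was read kinetically at 0 and 10 min.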
POLI inh: inhibitors of human DNA polymerase iota; Q9UNA4; Pol iota fluorescent replication assay, 10 min; Potency, µM (titrated, usually from 115 µM), actives largely listed as inhibitors; hit rate 1% among 390,000; AID 588590
Target sequence (Q9UNA4 whole entry, looked up): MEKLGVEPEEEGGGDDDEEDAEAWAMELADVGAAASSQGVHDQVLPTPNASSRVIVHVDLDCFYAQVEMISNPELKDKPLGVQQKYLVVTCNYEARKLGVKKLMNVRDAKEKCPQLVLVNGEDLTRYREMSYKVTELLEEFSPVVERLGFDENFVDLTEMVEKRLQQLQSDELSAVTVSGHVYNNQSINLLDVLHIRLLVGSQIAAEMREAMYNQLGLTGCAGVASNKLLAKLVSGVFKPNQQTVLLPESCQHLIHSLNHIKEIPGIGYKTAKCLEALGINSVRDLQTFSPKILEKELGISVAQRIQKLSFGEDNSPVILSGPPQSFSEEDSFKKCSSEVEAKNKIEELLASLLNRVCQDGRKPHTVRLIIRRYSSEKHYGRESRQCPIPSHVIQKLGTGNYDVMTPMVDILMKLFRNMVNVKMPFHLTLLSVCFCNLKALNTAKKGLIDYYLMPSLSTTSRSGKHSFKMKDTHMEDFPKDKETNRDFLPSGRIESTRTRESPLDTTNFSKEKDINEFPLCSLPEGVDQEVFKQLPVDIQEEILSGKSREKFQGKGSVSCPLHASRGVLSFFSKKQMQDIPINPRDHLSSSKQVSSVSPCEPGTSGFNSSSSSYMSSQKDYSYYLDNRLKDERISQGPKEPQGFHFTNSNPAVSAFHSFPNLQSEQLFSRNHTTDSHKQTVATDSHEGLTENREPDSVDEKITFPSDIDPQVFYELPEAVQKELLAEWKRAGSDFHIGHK
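Fluorescent replication assay read twice, at 0 min and 10 min after adding 50 nM (final) substrate. Enzyme (10 nM) and compounds were first incubated 15 min at room temperature; enzyme-free buffer wells were negative controls.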
Numbers stand for hits; 0 = inactive; ? = inconclusive; - = not tested or not shown; ! = a repeat was not active; [ ] = another dose, or the depositor's remark. Calls come from the whole dose curve; as a rule, active = well fitted curve in the direction sought with a large enough effect; inconclusive = small, poorly fitted or top-dose-only effect, or another doubt; inactive = no such curve, though single readings can be large; an effect the other way counts as inactive or inconclusive.

SMILES | POLK inh | TDP1 inh | POLB inh | Pol eta inh | POLI inh
COc1ccc(C2=Nn3c(nnc3-c3ccccc3Cl)SC2)cc1OCC1CC1 | 40µM | 0 | - | 0 | 0
CC(C)(C)n1ncc2c(=O)n(Cc3ccc(SC(F)(F)F)cc3)cnc21 | 0 | - | - | - | 0
O=C1Nc2ccccc2C1Cc1ccc(Br)cc1 (stereo not drawn) | 0 | 0 | 0 | 0 | 0
N#Cc1ccc(S(=O)(=O)N2CCN(S(=O)(=O)c3ccc4c(c3)OCCO4)CC2)cc1 | - | 0 | - | - | -
Oc1ccc(NCc2ccccc2OCc2ccccc2F)cc1 | 0 | 0 | 0 | 50µM! | 10µM
O=C(NNC(=O)c1ccc([N+](=O)[O-])o1)c1ccccc1 | 0 | 0 | 0 | 0 | 0
Oc1cccc(/C=N/N2CCCCC2)c1O | 0 | - | ? | 0 | ?
COc1ccccc1C(=O)Nc1ccnn1C1CCN(Cc2cnc(N(C)C)s2)CC1 | 0 | 0 | 89.1µM | 0 | 0
O=C(O)Cn1cc(/C=C/[N+](=O)[O-])c2ccccc21 | 0 | 0 | 0 | 45µM | 28µM
CCC(C(=O)Nc1ccc(C(C)=O)cc1)n1c(C)c2cnn(-c3ccccc3)c(=O)c2c1C (stereo not drawn) | 0 | 0 | 0 | 0 | 0
CN(C)c1ccc(C=O)c(O)c1 | ? | - | - | - | 50µM
COc1ccc(-c2nc3ccc(C4=C(C)CC(=O)NN4)cc3[nH]2)cc1 | 0[19.4 µM] | - | - | - | -
CC(=O)Oc1cc2cccc(OC(C)=O)c(=O)c2c(OC(C)=O)c1OC(C)=O | 1µM | - | 0.178µM | 10µM | 1µM
Cc1ccc(S(=O)(=O)Nc2ccc(NC(=O)c3cccs3)cc2)cc1 | 0 | 0 | 0 | 0 | 0
COC(=O)/C=C1/SC(=Nc2ccc(Cl)c(Cl)c2)NC1=O | 0 | 0 | 0 | 79.4µM | 0
COc1cc(/C=N/Nc2nncn2N)ccc1OCc1c(C)no[n+]1[O-] | 0 | 0 | 0 | 0 | 7.1µM
CCOC(=O)c1c(S(=O)(=O)N2CCCC(C(=O)N3CCN(c4cccc(C)c4C)CC3)C2)c(C)n(C)c1C (stereo not drawn) | 0 | 0 | ? | 0 | 0
CSc1ccc(C(c2c(C(=O)O)[nH]c3ccccc23)c2c(C(=O)O)[nH]c3ccccc23)cc1 | ? | - | 0 | 79.4µM | ?
COc1ccc(CCNC(=O)c2cc3c(=O)[nH]c4ccc(C)cc4c3s2)cc1OC | 0 | 0 | 0 | 0 | 0
CO[C@@H]1[C@@H](OC2OC(C)C(OC3CC(C)(O)C(OC(=O)CC(C)C)C(C)O3)C(N(C)C)C2O)[C@@H](CC=O)C[C@@H](C)C(=O)/C=C\C2O[C@H]2C[C@@H](C)OC(=O)C[C@H]1OC(C)=O (stereo partly drawn) | 0[19.4 µM] | - | - | - | 0
O=C1c2ccccc2C(=O)N1/N=C/c1ccc(O)c(O)c1O | 1.4µM | ? | ? | 1.6µM | ?
Cc1cccc(NC(=O)CN2C(=O)N/C(=C/c3cc(C)n(C(C)C)c3C)C2=O)c1 | 0 | 0 | 0 | 0 | 0
Cc1oc(C(=O)O)cc1COc1ccc2c(C)cc(=O)oc2c1 | 0 | ? | ? | 22µM | 0
Oc1ccc(/C=N/N(c2ccccc2)c2ccccc2)c(O)c1O | - | - | 5µM | - | -
Cc1ccc(-c2nnn(CC(=O)Nc3ccc(S(=O)(=O)N4CCC(C)CC4)cc3)n2)cc1 | 0 | 0 | 35µM | ? | ?
SMILES | POLK inh | TDP1 inh | POLB inh | Pol eta inh | POLI inh
CCC(CN(C)C)Oc1cc(NCc2ccccc2)c2ncn(C(C)C)c2c1 (stereo not drawn) | 0 | 0 | - | 0 | 14.1µM
CN(C)S(=O)(=O)c1cccc(NC(=S)Nc2cccc3cnccc23)c1 | 0 | 0 | 0 | 0 | 2.82µM
COc1ccc(NS(=O)(=O)c2ccc(O)c(NC(=O)c3cc4c(C)nn(-c5ccc(F)cc5)c4s3)c2)cc1 | ? | 0 | 10µM | 20µM | 28µM
CCOC(=O)c1sc(NC(=O)C2CC=CCC2C(=O)O)nc1C (stereo not drawn) | 0 | 22µM | 45µM | 79µM | ?
Cc1cc(O)c(C(=O)/C=C/c2ccccc2O)c(=O)o1 | 0 | - | 0 | ? | 0
O=C(CNC(=O)C1CCCCC1)OCC(=O)c1ccccc1 | 0 | 0 | - | - | 0
CC(=O)c1sc2nc(C)c3c(c2c1N)CCCC3 | 0 | 0 | 0 | 0 | 0
COc1ccc(NS(=O)(=O)c2cccc(C(=O)N/N=C(/C)c3ccc(-n4ccnc4)cc3)c2)cc1 | 0 | - | - | 0 | 40µM
CCOc1ccc(NC(=O)Nc2ccc3nsnc3c2)cc1 | 0 | 0 | 0 | 0 | 0
COc1ccccc1/C=C/C(=O)NNC(=O)c1cc(C)oc1C | 0 | 0 | - | 0 | 0
COc1cc(/C=C2\CC/C(=C\c3cc(OC)c(OC)c(OC)c3)C2=O)cc(OC)c1OC | 0 | 0 | 0 | 0 | 0
CC(C)C(C)N(Cc1cccc(C(=O)O)c1)C(=O)c1ccc2ccccc2n1 (stereo not drawn) | 0 | - | - | 0 | 22.4µM
CCC(C(=O)OCC(=O)Nc1cc(OC)ccc1OC)c1ccccc1 (stereo not drawn) | 0 | 0 | 0 | 0 | 0
CCc1ccc(/C=C(/C#N)C(N)=S)s1 | 0 | 0 | 0 | 0 | 0
Cc1nn2c(=O)cc(COc3ccc(/C=C(\C#N)C(=O)Nc4ccccc4C)cc3)nc2s1 | ? | - | ? | 0 | 20µM
Cc1oc(-c2cccc(Cl)c2)nc1CN1CCC(C(=O)NC(C)C)CC1 | 0 | 0 | 0 | 0 | 89.1µM
COC(=O)c1c(-c2cccs2)csc1NC(=O)COc1ccc(C(C)C)cc1 | 0 | 0 | 0 | - | 0
CCN(C(=O)c1cn(C)c(=O)c2ccccc12)c1cccc(C)c1 | ? | 0 | 0 | 0 | ?
ClC(Cl)(c1nnnn1-c1ccccc1)c1nnnn1-c1ccccc1 | 0 | 0 | 0 | 0 | 14.1µM
COc1ccc(CCNC(=O)c2c(C)nn(-c3ccc(F)cc3)c2-n2cccc2)c(OC)c1OC | 0 | 0 | 0 | 0 | 0
Cc1n[nH]c(C)c1S(=O)(=O)N(CC(=O)NCc1ccccc1Cl)c1ccc(C(C)C)cc1 | 0 | 0 | 0 | 0 | 0
CCCC(CCC)C(=O)Nc1cccc(-c2cn3cccnc3n2)c1 | 0 | 0 | ? | 0 | 0
Cc1ccc(NC(=O)Nc2nc3ccc(S(C)(=O)=O)cc3s2)cc1 | 0 | 0 | - | 79µM | 0
N#CCC(=O)Nc1ccc(C(=O)OCC(=O)NC2CCCc3ccccc32)cc1 (stereo not drawn) | 0 | 0 | - | 39.8µM | ?
COc1ccc(NS(=O)(=O)c2ccc(OC)c(N(C)S(=O)(=O)c3ccc(Cl)cc3)c2)cc1 | 0 | 0 | 0 | 0 | 89µM
CC(=O)Oc1cc2c(c3ccccc13)CCC2=O | 0 | - | - | 0 | 0
O=C(COC(=O)/C=C/c1ccco1)NCCc1ccccc1 | 0 | 28.2µM | ? | 0 | 0
CCc1ccc(-c2nc(CS(=O)CC(=O)NCc3ccco3)c(C)o2)cc1 (stereo not drawn) | 0 | 0 | ? | 89.1µM | 0
O=C(COc1ccc(Cl)cc1)OCc1cc(=O)n2nc(-c3cccs3)sc2n1 | 0 | 0 | 25.1µM | ? | ?
CC[C@H](C)C(=O)O[C@@H]1C[C@H](C)C=C2C=C[C@H](C)[C@@H](CC[C@H]3C[C@@H](O)CC(=O)O3)[C@H]21 | 0[12 µM] | 0[21 µM] | - | - | -

High-throughput results (PubChem)
